Measurements from article PMC8769072, “Proteome‐scale mapping of binding sites in the unstructured regions of the human proteome” (Molecular Systems Biology, 2022).

Binder	selected by phage display (MAP1LC3A 2-121, Q9H492)	selected by phage display (MAP1LC3B 2-119, Q9GZQ8)
HDDFVMIDFKPAFSKD [ATG13, O75143]	confidence 3 (active)	
EYEIIETIGNGAYGVV [MAPK7, Q13164]		confidence 2 (active)
DLTESSSMVDGDWTMV [RIC1, Q4ADV7]	confidence 4 (active)	confidence 4 (active)
MAMSNGNNDFVVLSNS [DISP1, Q96F81]		confidence 2 (active)
GWDYGIGGGWDHISVR [TECPR1, Q7Z6L1]	confidence 2 (active)	
LNVSSREEAFTDLSLA [USP35, Q9P2H5]	confidence 3 (active)	
LPEGFQLLQIDAEGEA [TRMT10B, Q6PF06]	confidence 2 (active)	
GWETVEMHPAYTEEEL [NUCB1, Q02818]	confidence 2 (active)	
EPGWVVLDQPDAAAHL		confidence 4 (active)
QVDEVTDLLASFTSLS [ANKRD54, Q6NXT1]	confidence 3 (active)	
WEVVTSAIPRGAWHGA [ZNF419, Q96HQ0]	confidence 2 (active)	
EPWAQLEASDIHTAAA [WDR90, Q96KV7]	confidence 3 (active)	confidence 4 (active)
SLEPPSPFELLEPPTS [MAP1S, Q66K74]	confidence 3 (active)	
DSWEIIEGLKIGQTNV [OSBPL6, Q9BZF3]		confidence 3 (active)
GNSGFQLLDLVHEEGE [SLC7A6OS, Q96CW6]	confidence 2 (active)	
VDNRESSENWEIIRED		confidence 2 (active)
GPEAASGEWELLRLDS [ESPL1, Q14674]	confidence 2 (active)	
DGDTLDSDEFAILDAP [ATG2A, Q2TAZ0]	confidence 4 (active)	
HLGEWGHLDPAEENLK [ZSCAN18, Q8TBC5]	confidence 2 (active)	
NLAPSDEESSWTTLSQ [APBB2, Q92870]	confidence 2 (active)	
RQEEKQVLLQADWTLL [ZNF579, Q8NAF0]	confidence 2 (active)	

Binder	selected by phage display (MAP1LC3A 2-121, Q9H492)	selected by phage display (MAP1LC3B 2-119, Q9GZQ8)
WATIEPAPDAASLLAS [AKAP13, Q12802]	confidence 3 (active)	
APELWTELTGLAASSE [KIFC2, Q96AC6]	confidence 3 (active)	
AEESFTTLNVDIRNHQ [USP9X, Q93008]	confidence 2 (active)	
LEAEVDFTVIGDYHGS [EPB41L1, Q9H4G0]	confidence 2 (active)	
PQALERADGSWAWVVL [SLC16A5, O15375]	confidence 3 (active)	confidence 3 (active)
RGGGSVGSDVGQRLPV [KCNT1, Q5JUK3]	confidence 2 (active)	
TDTHWTDLTHLIEKLK [TRIM59, Q8IWR1]	confidence 3 (active)	
QEEWALLDPSQKNLYR [ZNF878, C9JN71]		confidence 2 (active)
ANGWQIISSSSGATPT [SP1, P08047]	confidence 4 (active)	
WEEFESLQKQEVKNLH [PTPN6, P29350]	confidence 2 (active)	
DAGLGFVDLTDLTDHQ [PEG3, Q9GZU2]	confidence 3 (active)	
QAVTHDNEWEMLSPQP [PRUNE2, Q8WUY3]		confidence 4 (active)
TENDDFAILFAPKAAM [ATG2B, Q96BY7]	confidence 3 (active)	
AVQVPESFEHLPPLPE [ATF7IP2, Q5U623]	confidence 4 (active)	
WTDLASIFGSNKDLMG [NLRP2, Q9NX02]	confidence 3 (active)	
HVRDAIRSYTEDWAIV [DOCK7, Q96N67]		confidence 2 (active)
YELLTENDMLPNMRIG [JAK2, O60674]	confidence 2 (active)	confidence 2 (active)
PHSHDWVWLGNEVELL [TMEM132B, Q14DG7]		confidence 2 (active)
VPFTELVVQSITPHQS [BMP2K, Q9NSY1]	confidence 3 (active)	
PPAPLAHSDDYVHISL [TSC1, Q92574]		confidence 2 (active)
VLASMKNTYEVLDFLG [HIPK3, Q9H422]	confidence 2 (active)	

Binder	selected by phage display (MAP1LC3A 2-121, Q9H492)	selected by phage display (MAP1LC3B 2-119, Q9GZQ8)
MVEAGGLLEKWTLLEE [APOBR, Q0VD83]	confidence 4 (active)	
ASPQGEWTILELETQH [KIAA1107, Q9UPP5]	confidence 3 (active)	
DLNSQDRVDHEEWEMV [STBD1, O95210]	confidence 4 (active)	
LEDSFAHLQLSGDNTA [RNF146, Q9NTX7]	confidence 3 (active)	
AGHQLGLEADGHWGLL [ZNF469, Q96JG9]		confidence 3 (active)
WRDMTTITEDEISKLR [CACTIN, Q8WUQ7]	confidence 2 (active)	
KPIKENIEESYVHLDI [FRYL, O94915]		confidence 3 (active)
FPSSGFTDLAEIVSRI [PNPLA6, Q8IY17]	confidence 3 (active)	
WVWLGNEAELLESMGD [TMEM132C, Q8N3T6]	confidence 4 (active)	confidence 3 (active)
DIGGFTLLDGKLVLLG [RASAL3, Q86YV0]		confidence 4 (active)
EWQHLDSAQRTPYRDM [ZNF487, B1APH4]	confidence 2 (active)	
DSWGIIAEPRQSAFSN [IRS4, O14654]	confidence 4 (active)	
TAQQLETTTERWLVID [CC2D1A, Q6P1N0]	confidence 3 (active)	
VPAFEVLEISPQEVSS [MS4A2, Q01362]	confidence 2 (active)	
QGSRQDSWEVVEGLRG [OSBPL3, Q9H4L5]	confidence 2 (active)	
DFTFLRPLSVQQPTAL [PCDHGC5, Q9Y5F6]	confidence 3 (active)	
WEDLEARINAENEVPI [CEP170B, Q9Y4F5]	confidence 2 (active)	
TVNEWAHLQEDTNSHI [ANKRD62, A6NC57]	confidence 4 (active)	
SPNREWEVLQPAPHQV [NCOR1, O75376]	confidence 3 (active)	
